mHTT-CaM PPI inh – disrupts binding of mutant huntingtin to calmodulin | P42858 | AlphaScreen His-mHTT/GST-CaM binding, luminescence | inhibition, % at 15 µM | 3.6% of 190,000 active | AID 1671202
Pf apPOL block – Pf-apPOL DNA polymerase inhibition; Recombinant Pf-apPOL, molecular beacon fluorescence, 1.5 h; inhibition, % at 10 µM; 0.25% of 210,000 active; AID 1794808
Of the large screens only hits and unclear results are named; the others gave an inactive call; ! = not active in a repeat. Shown is part of a subset that was picked to be rich in hits. Rule as the data show it: active = inhibition above about 50%; inactive = the rest.

COc1cc(NC(=O)C(Cl)(Cl)Cl)ccc1NC(=O)c1cc2ccccc2o1	none
CCCc1noc(-c2cccnc2N2CCCN(Cc3ccc(Cl)cc3)CC2)n1	none
O=C(CN1C(=O)S/C(=C\c2ccc(Br)cc2)C1=O)Nc1ccc(O)cc1	mHTT-CaM PPI inh 52
COc1ccc(C2=C(CN(C)C)C(c3ccccc3)c3ccccc3O2)cc1 (stereo unspecified)	mHTT-CaM PPI inh 71
COc1cc(OC)c(OC)cc1CN1CCc2nc(Nc3ccc4c(c3)OCO4)ncc2C1	mHTT-CaM PPI inh 50
Cc1ccc(S(=O)(=O)N=C2C=CC(=NS(=O)(=O)c3ccc(C)cc3)C=C2)cc1	none
COc1ccccc1NC(=O)c1cc2ccccc2oc1=Nc1ccccc1F	none
COc1ccc(CNC(=O)c2c(O)c3cccc4c3n(c2=O)CC4)cc1	none
O=C1CSC(=O)N1CCOc1ccc(F)cc1	none
C=CCNC(=O)c1cccc(OCc2ccccc2)c1	none
O=C(CCSc1ccccc1)N1CC(c2nc(-c3cccc(Cl)c3)no2)C1	mHTT-CaM PPI inh 67
N#C/C(=C\c1cc(Cl)ccc1O)c1nc2ccccc2[nH]1	none
CS(=O)(=O)N(CC(=O)Nc1ccccc1)c1cc(C(F)(F)F)ccc1Cl	none
Cc1cc(=O)oc(C)c1C(=O)NCCCN(CC(C)C)CC(C)C	none
CC(=O)n1c(C=Nc2ccc(Cl)cc2)c(O)c2ccccc21	none
CC(=O)Oc1ccccc1C(=O)N1CCN(Cc2nnnn2-c2ccc(Cl)cc2)CC1	none
Cc1ccc(C(N)=NC(=NS(=O)(=O)c2ccccc2)c2ccccc2)cc1	none
CCOC(=O)C(C#N)=C1SCC(C)(O)N1c1c(F)cccc1F (stereo unspecified)	none (no result: mHTT-CaM PPI inh)
CCn1c(C2CCN(S(=O)(=O)c3cc(F)cc(F)c3)C2)nc2ccncc21 (stereo unspecified)	none
Brc1cc(N2CCOCC2)cc2nonc12	none (no result: Pf apPOL block)
COc1ccc(C(=O)CC2(O)C(=O)N(CCc3ccccc3)c3ccccc32)cc1[N+](=O)[O-] (stereo unspecified)	mHTT-CaM PPI inh 71
N#Cc1c(NC(=O)c2ccc([N+](=O)[O-])cc2C(=O)O)sc2c1CCCC2	none
O=C1CCC(=O)N1c1nc2n(n1)C(c1ccccc1)C=C(c1ccc(Cl)cc1)N2 (stereo unspecified)	mHTT-CaM PPI inh 77
Cc1ccc(/C=C2\N=C(c3cccc(F)c3)OC2=O)cc1	Pf apPOL block 63
O=C(CSc1ccccc1)N1CCOCC1	none
COc1cccc(N2C(=O)NC(=O)/C(=C\c3cc(Br)c(O)c(OC)c3)C2=O)c1	none
COc1ccc(NC(=O)CN(c2ccc(C)cc2)S(=O)(=O)c2ccc(F)cc2)cc1OC	Pf apPOL block 89.7
Cc1sc(N=Cc2ccc(Br)s2)c(C(N)=O)c1C	none (no result: Pf apPOL block)
COc1ccc(-c2cc3c(c4c2ccn4C)C2CCC3C2)cc1OC (stereo unspecified)	mHTT-CaM PPI inh 74
CC(=O)N1CCc2ccccc2C1C(=O)N1CCN(c2cccc(Cl)c2)CC1 (stereo unspecified)	mHTT-CaM PPI inh 77.9
NC(=O)c1ccc(NC(=O)CCCC(=O)O)cc1	none
N=C1NC(=O)/C(=C/c2ccccc2Br)S1	none
COc1ccc(NC2=C(N(C)C)C(=O)c3ccccc3C2=O)cc1	mHTT-CaM PPI inh 63
Cc1cc([N+](=O)[O-])cc(/C=C2\C(=O)NN(c3ccc(Br)cc3)C2=O)c1O	none
NC(=O)C=C1C2CC3CC(C2)CC1C3	none (no result: Pf apPOL block)
O=C(Nc1nnc(SCc2cn3ccccc3n2)s1)c1cc(-c2ccco2)on1	none
COCCn1c(=N)c(C#N)cc2c(=O)n3cccc(C)c3nc21	none
CCOc1ccccc1NC(=O)c1ccc(F)c(S(=O)(=O)NCc2ccccc2OC)c1	none
Cc1nnc(NC(=O)CSc2nc(N)c(NC(=O)c3ccco3)c(=O)[nH]2)s1	none
CCOc1ccccc1Nc1nc(C)nc2sc(C)cc12	none
CN1CCCN(CC2CC=CCC2)CC1 (stereo unspecified)	none
O=C1S/C(=C\c2ccc(O)cc2)C(=O)N1CNc1ccc(I)cc1	none
O=C(Cn1c(=O)[nH]c2ccsc2c1=O)N1CCN(c2ccc([N+](=O)[O-])cc2)CC1	none
O=C(c1cccc(I)c1)N1CCN(c2ccccc2)CC1	none
Cc1cccc2oc(-c3cc(N=Cc4ccc([N+](=O)[O-])cc4)ccc3O)nc12	Pf apPOL block 59
O=C1C(Br)=CC(=NS(=O)(=O)c2ccccc2)C=C1Br	mHTT-CaM PPI inh 100.0
C(=Nc1c2ccccc2nc2ccccc12)c1ccco1	mHTT-CaM PPI inh 55.8 (no result: Pf apPOL block)
O=C(/C=C/c1ccccc1)Nc1c2c(nn1-c1ccc(Cl)cc1)CSC2	mHTT-CaM PPI inh 56
O=C(c1ccc(F)cc1)N1CCC(CCNS(=O)(=O)c2ccccc2F)CC1	none
O=C(Nc1ccccc1Cl)N1CCC2(CC1)Nc1cc(F)ccc1-n1cccc12	none
O=C(NCCn1nc(-c2ccccc2)ccc1=O)c1ccc(-n2cccc2)cc1	mHTT-CaM PPI inh 63
O=C(O)CN1C(=O)C(=Cc2ccc(-c3cccc4c3C(=O)c3ccccc3C4=O)o2)SC1=S	Pf apPOL block 95
CS(=O)(=O)N1CCN(S(=O)(=O)C2CC2)CC1	none
COc1ccccc1CN1CCc2nc(Nc3ccccc3OC)ncc2C1	none
O=C(Nc1ccc(O)c(-c2nc3ccccc3s2)c1)c1ccc([N+](=O)[O-])cc1	none
CC1CCN(c2ccc(N3CCC(C(=O)NCc4ccccn4)CC3)nn2)CC1	mHTT-CaM PPI inh 71.0
O=[N+]([O-])c1cccc(C2Nc3c(cccc3C(F)(F)F)C3C=CCC32)c1 (stereo unspecified)	mHTT-CaM PPI inh 58
COc1ncccc1C(=O)NCCCn1nc(-c2ccc(F)cc2)ccc1=O	none
O=c1c2ccccc2c(-c2ccc(F)cc2)nn1-c1cc(N2CCOCC2)ccc1[N+](=O)[O-]	none
CC1=N/C(=C\c2ccc([N+](=O)[O-])cc2)C(=O)N1c1ccc(Cl)cc1C	none
COc1ccccc1NC(=O)CN(c1ccccc1C)S(=O)(=O)c1ccc(C)cc1	none
Cc1ccc(-c2nc(NC(=O)COc3ccccc3[N+](=O)[O-])sc2C)cc1	none
O=C1Nc2ccc(Br)cc2/C1=C/c1ccc(Br)cc1	none
O=C1NC(=O)N(c2ccccc2F)C(=O)/C1=C/c1cn(CC(=O)N2CCCCC2)c2ccccc12	mHTT-CaM PPI inh 59.0
C[C@@H](c1ccccc1)N1C[C@H](COCc2ccccc2)Oc2cc(N3CCC[C@H]3CO)ccc2S1(=O)=O	none
CCC(=O)N1CCN(S(=O)(=O)c2ccc(C)cc2)C1c1ccccc1 (stereo unspecified)	none
CCc1ccc(CCNC(=O)O[C@@H]2C[C@H]3C[C@@H]2[C@H]2CCCCN2C3)cc1	none
Cc1ccc(C(Nc2ccccn2)c2ccc3ccc(C)nc3c2O)cc1 (stereo unspecified)	mHTT-CaM PPI inh 72.0
Cc1sc2ccn(C)c(=O)c2c1C(=O)N1CCN(c2cccc(Cl)c2)CC1	mHTT-CaM PPI inh 96
COc1ccc(CNC(=O)C2CCCN(c3nnc4ccc(Cl)cn34)C2)cc1OC (stereo unspecified)	none
CN(C)c1ccc(C(=O)N2CCC(CCOc3ccccc3F)CC2)cc1	mHTT-CaM PPI inh 88
O=C(CSc1nccn1-c1ccc([N+](=O)[O-])cc1)Nc1ccc2c(c1)OCCO2	none
Oc1c(C(Nc2ccccn2)c2ccc(Br)cc2)ccc2cccnc12 (stereo unspecified)	mHTT-CaM PPI inh 94.0
